In PubChem BioAssay (NCATS):
Inconclusive results are not listed. Activity calls are given as the source filed them. Calls come from the whole dose curve; as a rule, active = well fitted inhibition curve with a large enough effect; inconclusive = small, poorly fitted or top-dose-only effect; inactive = flat fitted curve, though single readings scatter.

test: High Content Imaging Cell-Based qHTS for Inhibitors of the mTORC1 Signaling Pathway in MEF (Tsc2-/-, p53-/-) Cells (AID 2666); conditions: at 38.3 µM (top of the series);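 note: percent of cells scored positive for phospho-rpS6 Ser235/236 immunostaining by imaging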
Excerpt: NIH Molecular Libraries Probe Production Centers Network [MLPCN]
NIH Chemical Genomics Center [NCGC]
Assay Submitter (PI): Blenis, John; Hoffman, Greg; Harvard University
NCGC Assay Overview: Thee mammalian target of rapamycin (mTOR) is an intracellular serine/threonine kinase Aberrant regulation of mTOR signaling plays a causative role in a number of human diseases, including cancer, benign tumors such as lymphangioleiomyomatosis (LAM) and Tuberous Sclerosis Complex (TSC), and metabolic diseases such as diabetes and obesity. This project aims to identify inhibitors of ribosomal protein S6 (rpS6) phosphorylation. The phosphorylation of rpS6 is a key event downstream of mTOR activation. The assay uses a phospho-specific antibody of phospho-rpS6 to detect inhibitors of mTOR activation. Mutations in the Tsc1 and Tsc2 genes are the underlying genetic lesions responsible for TSC, causing constitutive activation of the mTORC1 pathway and leading to profound effects on cell metabolism. Aberrant metabolism in cancer has recently received significant attention as a target to develop therapeutic agents in the treatment of cancer1. As Tsc2-/- cells have lost the ability to respond to energy and growth factor deprivation, these cells are unable to properly down regulate cellular biosynthetic processes in response to metabolic stress, and are thus extremely sensitive to glucose deprivation-induced death.2 A central goal of this project is to explore the unique cell survival and metabolic properties of cells with Tsc1 or Tsc2 by screening for compounds that selectively target the Tsc2-/- MEFs by screening both Tsc2-/- and WT MEF cell lines. We hope to better understand these aspects of TSC physiology in order to exploit them for therapeutic benefit.
NCGC IN Cell Assay Protocol:
For quantitative high throughput analysis of mTORC1 signaling, we developed a cell-based assay for immuno-fluorescence based detection of rpS6 phosphorylation on the Acumen Explorer that will be used a platform for the primary small molecule screen. Mouse embryonic fibroblasts (MEFs) are cultured in 1536-well plates using DMEM + 10% FBS. Twenty-four hrs after plating, test compounds (solubilized in DMSO) are delivered and incubated with the cells for 24 hrs at 37 degree Celsius. Following the incubation, media with compound is aspirated and the cells are fixed in 4% paraformaldehyde (PFA) containing PBS + 0.2% TX-100. Next, PFA is aspirated, cells are washed two times with PBS plus 0.2% TX-100 and the cells are blocked for 1 hr at room temperature (blocking buffer: LiCOR Blocking Buffer plus 0.2% TX-100). This is followed by aspiration and staining with Alexa-488 conjugated-phospho-rpS6 Ser235/236 antibody for 2 hours at room temperature (Cell Signaling Technology # 4803, 1:50 dilution in blocking buffer). Cells are washed two times with PBS plus 0.2% TX-100, and stained with 10 uM propidium iodide (PI) for 20-25 minutes for cell number measurement (1:500 dilution of Hoescht staining is also added for IN Cell imaging). Active wells which are selected (based on Acumen results) are imaged on the IN Cell 1000 (GE Healthcare) using the D360/40X and HQ480/40X excitation filters for the Hoechst and Alexa-488 cytoplasmic stains, respectively. The fluorescence emission filters used were HQ460/40M and HQ535/50M for the Hoechst and Alexa-488 cytoplasmic stains, respectively. The normalized phospho-S6 staining is calculated as the ratio of […] for the single concentration rapamycin control ([…] nM) and DMSO columns. […] Inhibition of the pathway is defined based on the normalized phospho-S6 intensity in rapamycin treated cells. Each treatment is reported as the % positive cells in the well, where thresholds are defined by selecting wells with the highest and lowest signal and differentiating between the % non-active and % active populations. […]

Row | SMILES | outcome
1 | CC(C)(Sc1ccc(CCN(CCCCC2CCCCC2)C(=O)NC2CCCCC2)cc1)C(=O)O | inactive
2 | NC(N)=NC(=O)c1nc(Cl)c(N)nc1N | inactive
3 | CCCC(CCC)C(=O)O | inactive
4 | Cc1[nH]c(=O)c(C#N)cc1-c1ccc2nccn2c1 | inactive
5 | Cc1cnc(NC(=O)C2=C(O)c3ccccc3S(=O)(=O)N2C)s1 | inactive
6 | CNC[C@H](O)c1cccc(O)c1 | inactive
7 | N=c1nc(N2CCCCC2)cc(N)n1O | inactive
8 | O=C1CCC(N2C(=O)c3ccccc3C2=O)C(=O)N1 (stereo not given) | inactive
9 | C[C@]12CCC(=O)C=C1CC[C@@H]1[C@@H]2[C@@H](O)C[C@@]2(C)[C@H]1CC[C@]2(O)C(=O)CO | inactive
10 | O=C1CCc2cc(OCCCCc3nnnn3C3CCCCC3)ccc2N1 | inactive
11 | CCn1cc(C(=O)O)c(=O)c2cc(F)c(N3CCNC(C)C3)c(F)c21 (stereo not given) | inactive
12 | N[C@@H]1CONC1=O | inactive
13 | Cc1cccc(-c2[nH]c(C(C)(C)C)nc2-c2ccc3nccnc3c2)n1 | inactive
14 | Nc1nc2c(ncn2COCCO)c(=O)[nH]1 | inactive
15 | CCOC(=O)C1=C[C@]2(CC)CCCN3CCc4c(n1c1ccccc41)[C@@H]32 | inactive
16 | Cc1[nH]c(=O)c(C#N)cc1-c1ccncc1 | inactive
17 | c1ccc([C@H]2CN3CCSC3=N2)cc1 | inactive
18 | NCCCC(N)(C(=O)O)C(F)F (stereo not given) | inactive
19 | CC(C[N+](C)(C)C)OC(N)=O (stereo not given) | inactive
20 | O=NN(CCCl)C(=O)NCCCl | inactive

Row | SMILES | outcome
21 | CC(C)NCC(O)COc1ccc(COCCOC(C)C)cc1 (stereo not given) | inactive
22 | Nc1ncnc2nc(-c3ccc(N4CCOCC4)nc3)cc(-c3cccc(Br)c3)c12 | inactive
23 | NC[C@H](O)c1ccc(O)c(O)c1 | inactive
24 | NS(=O)(=O)c1cc2c(cc1Cl)NC=NS2(=O)=O | inactive
25 | CC(C)(C)NCC(O)c1ccc(O)c(CO)c1 (stereo not given) | inactive
26 | Oc1ccc(C2CNCCc3c2cc(O)c(O)c3Cl)cc1 (stereo not given) | inactive
27 | Nc1nc2ccc(OC(F)(F)F)cc2s1 | inactive
28 | OC(CN1CCC(Cc2ccc(F)cc2)CC1)c1ccc(Cl)cc1 (stereo not given) | inactive
29 | Nc1ccc(S(=O)(=O)Nc2ccnn2-c2ccccc2)cc1 | inactive
30 | CCC(C)N(C)C(=O)c1cc2ccccc2c(-c2ccccc2Cl)n1 (stereo not given) | inactive
31 | CCN(CC)CCCC(C)Nc1ccnc2cc(Cl)ccc12 (stereo not given) | inactive
32 | Cc1ccc(N(CC2=NCCN2)c2cccc(O)c2)cc1 | inactive
33 | CC(C)C[C@H](NC(=O)[C@@H](O)[C@H](N)Cc1ccccc1)C(=O)O | inactive
34 | O=c1n(CCCN2CCN(c3cccc(Cl)c3)CC2)nc2ccccn12 | inactive
35 | Cn1cnc([N+](=O)[O-])c1Sc1ncnc2nc[nH]c12 | inactive
36 | NC(=O)c1cnccn1 | inactive
37 | NNCCc1ccccc1 | inactive
38 | OC(CCN1CCCCC1)(c1ccccc1)C1CC2C=CC1C2 (stereo not given) | inactive
39 | CCCCNc1cc(C(=O)O)cc(S(N)(=O)=O)c1Oc1ccccc1 | inactive
40 | CC(=O)Oc1ccccc1C(=O)O | inactive
